Sampled rows, rich in hits. Any-hit rate of the full collection: about 2.3%.
Bcl-xL primary: inhibitors of human Bcl-xL, primary screen, biochemical, fluorescence polarization, HTS. Bcl-2-like protein 1 (Homo sapiens), Q07817. GST-Bcl-xL / FITC-Bim BH3 peptide fluorescence polarization. inhibition, % at 10.9 µM. hit rate 0.7% among 320,000. AID 2129, 2009;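 active means inhibition above the mean of all tested compounds plus 3 SD, cutoff set per campaign, cut at about 30% in these data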;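 further: inhibitors lower millipolarization by displacing the labeled peptide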
Target sequence (Q07817 whole entry, looked up): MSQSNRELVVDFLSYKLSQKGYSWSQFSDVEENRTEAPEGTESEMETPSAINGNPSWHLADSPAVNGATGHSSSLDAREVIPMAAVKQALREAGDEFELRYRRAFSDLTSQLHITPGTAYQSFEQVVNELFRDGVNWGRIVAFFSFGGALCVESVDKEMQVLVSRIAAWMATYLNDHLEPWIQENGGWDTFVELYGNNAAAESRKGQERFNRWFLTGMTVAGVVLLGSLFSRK
Mcl-1 Bim block: inhibitors of Bim peptide binding to Mcl-1, primary screen, biochemical, bead-based flow cytometry, multiplex; Induced myeloid leukemia cell differentiation protein Mcl-1 (Homo sapiens), Q07820; Bim peptide-Mcl-1 binding; inhibition, % at 10 µM; hit rate 0.1% among 190,000; AID 1009, 2008; in the data active means inhibition above about 40%
Target sequence (Q07820 whole entry, looked up): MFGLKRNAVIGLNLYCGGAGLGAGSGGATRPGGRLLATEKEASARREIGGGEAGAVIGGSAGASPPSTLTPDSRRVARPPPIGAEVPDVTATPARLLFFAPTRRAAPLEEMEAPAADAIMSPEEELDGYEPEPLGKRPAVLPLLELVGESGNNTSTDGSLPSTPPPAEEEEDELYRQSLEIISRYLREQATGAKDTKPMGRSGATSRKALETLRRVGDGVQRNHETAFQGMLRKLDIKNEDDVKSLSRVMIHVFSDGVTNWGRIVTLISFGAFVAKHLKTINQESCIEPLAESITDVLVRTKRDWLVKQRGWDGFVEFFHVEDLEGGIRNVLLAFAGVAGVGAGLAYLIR
MCL1 BIM primary: inhibitors of MCL1 binding to BIM-BH3, primary screen, biochemical, fluorescence polarization. Induced myeloid leukemia cell differentiation protein Mcl-1 (Homo sapiens), Q07820. GST-MCL1 / FITC-Bim-BH3 fluorescence polarization. inhibition, % at 10.9 µM. hit rate 0.68% among 320,000. AID 2057, 2009;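 active means inhibition above the mean inhibition of all tested compounds plus 3 SD, set per campaign, cut at about 40% in these data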;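 further: higher means more loss of mP so more displacement of Bim peptide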
Mcl1-Noxa inh: Mcl-1/Noxa binding inhibitors, primary screen, biochemical, TR-FRET, 1536-well. TR-FRET Mcl-1/Noxa peptide binding, 2 h. inhibition, % at 21.7 µM. hit rate 1.5% among 220,000. Induced myeloid leukemia cell differentiation protein Mcl-1 (Homo sapiens), Q07820;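 active means compounds that cut the protein-peptide binding signal by more than 50% relative to plate controls in a single-dose test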;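 further: His-tagged Mcl-1 with rhodamine Noxa BH3 peptide and terbium anti-His antibody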
GLD-1 RNA inh: GLD-1/TGE RNA complex disruptors, primary screen, biochemical, fluorescence polarization. Female germline-specific tumor suppressor gld-1 (Caenorhabditis elegans), Q17339. inhibition, % at 5.96 µM. AID 2280, 2010. hit rate 0.44% among 320,000. purified GLD-1 + fluorescein TGE RNA;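 active means percent inhibition above a per-plate cutoff, the plate mean of test compounds plus 3 SD, cut at about 30% in these data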
Mcl1 Bid PPI: Mcl-1/Bid binding inhibitors, primary screen, biochemical, TR-FRET, 1536-well. inhibition, % at 21.7 µM. TR-FRET Mcl-1/Bid-Dy647 peptide binding. hit rate 0.97% among 220,000. AID 1021, 2008;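 active means compounds that cut the binding signal by more than half at the single screening dose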;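 further: His-tagged Mcl-1 with europium anti-His antibody binding Bid BH3 peptide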
BCLXL inh confirm: Bcl-xL inhibitors blocking Bim BH3 binding, confirmation, counter-screen for MCL1 inhibitor project, biochemical, fluorescence polarization; shares compounds with MCL1 BIM primary; GST-Bcl-xL / FITC-Bim BH3 peptide FP binding; inhibition, % at 10.9 µM; hit rate 54% among 1,700; AID 2166, 2009;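 active means inhibition above a cutoff equal to the mean inhibition of all tested compounds plus 3 SD, cut at about 30% in these data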
MCL1 BIM confirm: inhibitors of MCL1 binding to BIM-BH3, confirmation, biochemical, fluorescence polarization, triplicate | shares compounds with MCL1 BIM primary | GST-MCL1 / FITC-Bim-BH3 fluorescence polarization | inhibition, % at 10.9 µM | hit rate 61% among 1,700;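 active means inhibition above the average of all tested compounds plus 3 SD, cut at about 40% in these data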
GLD-1 TGE cf: GLD-1/TGE RNA binding inhibitors, retest, confirmation, biochemical, fluorescence polarization, triplicate | shares compounds with GLD-1 RNA inh | GLD-1/FL-TGE RNA fluorescence polarization | inhibition, % at 5.96 µM | hit rate 10% among 550 | AID 2459, 2010;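 active means average inhibition across triplicates above the hit cutoff set in the primary screen, cut at about 32% in these data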
Hits are given with their value; i = inactive; nt = no result shown; + = active, no number.

SMILES	Bcl-xL primary	Mcl-1 Bim block	MCL1 BIM primary	Mcl1-Noxa inh	GLD-1 RNA inh	Mcl1 Bid PPI	BCLXL inh confirm	MCL1 BIM confirm	others
CCN1CCc2c(sc(NC(=O)Cc3ccccc3)c2C(N)=O)C1	i	nt	i	nt	i	nt	nt	nt
CCNc1ccc(Br)cc(C(=O)/C=C/c2ccc3c(c2)OCO3)c1=O	i	i	47	94	i	i	i	i
Cc1oc2cc(O)ccc2c(=O)c1-c1nncn1-c1ccccc1	113	i	109	i	113	i	119	139
CCOc1ccc2noc3c2c1C(=O)c1ccccc1-3	152	i	174	i	171	i	146	171
Cc1ccc(NC(=O)CCNC(=O)c2ccco2)cc1	i	i	i	i	i	i	nt	nt
CC(=O)N1c2ccccc2C(=O)C1N1CCCCC1 (stereo not given)	65	i	69	i	58	i	52	63
CSc1nc(N(C)CCO)c2sc3nc(-c4ccco4)c4c(c3c2n1)CCC4	i	i	75	103	i	93	36	76
CCOC(=O)c1[nH]cnc1N=Nc1c(O)ccc2ccccc12	103	i	93	i	60	i	75	84	GLD-1 TGE cf=32
N#Cc1ccc(NCC(=O)Nc2ccc(S(=O)(=O)N3CCCCC3)cc2)cc1	i	nt	i	nt	i	nt	nt	nt
CCCCSc1ccc(NC(=O)c2cccnc2)cc1	76	i	77	i	41	i	i	i	GLD-1 TGE cf=i
Cc1cc(=O)oc2cc(OCc3ccc(C(=O)OCC(=O)NC4CCS(=O)(=O)C4)cc3)ccc12 (stereo not given)	i	nt	i	i	i	i	nt	nt
Cc1cc(O)c(Oc2cc(C)cc(O)c2O)c(O)c1	i	i	52	61	i	i	34	46
Cn1c(=O)c(N)c2c3c(c(Br)ccc31)C(=O)c1ccccc1-2	+	nt	+	i	+	i	+	+
COc1cc(C(=O)NC2CCCNC2)cc(OC)c1OC (stereo not given)	nt	i	nt	i	nt	i	nt	nt
CC(=O)Nc1ccc(S(=O)(=O)N2CCCC(C(=O)N3CCN(c4ccccc4)CC3)C2)cc1 (stereo not given)	i	nt	i	nt	i	nt	nt	nt
N#Cc1ccccc1OCC(=O)NNC(=O)CNC(=O)c1cccc(Br)c1	i	nt	i	nt	i	nt	nt	nt	GLD-1 TGE cf=i
CCN(C(=O)COC(=O)Cc1c[nH]c2ccccc12)c1c(N)n(Cc2ccccc2)c(=O)[nH]c1=O	i	nt	i	nt	i	nt	nt	nt
C=CCNS(=O)(=O)c1cccc2cc(C(=O)O)c(O)cc12	i	i	97	i	i	i	i	i
CCCC1=NN2C(=N)/C(=C\c3cc(C)n(Cc4ccccc4)c3C)C(=O)N=C2S1	i	nt	i	i	i	i	nt	nt
CCOC(=O)c1c(C)[nH]c(C2=NNC(=Nc3ccc(OCC)cc3)SC2)c1C	76.7	i	69.6	i	i	i	i	i
O=C(O)c1ccc2c(c1)C(=O)/C(=C\c1ccco1)C2=O	41	i	64	66	i	i	i	i
COc1ccc(S(=O)(=O)Nc2cc(SCC(=O)O)c(O)c3ccccc23)cc1	i	nt	nt	nt	i	nt	i	nt
CC(=O)N1CC=C2C(C#N)=C(N)C(C#N)(C#N)C(C)C2C1 (stereo not given)	i	i	i	i	i	i	nt	nt
COc1ccccc1CNC(=O)C/C(C)=N/NC(=O)Cc1ccc(Cl)cc1	i	nt	i	nt	i	nt	nt	nt
O=C(CCCC(=O)c1ccccc1)NCc1ccccc1	i	nt	i	nt	i	nt	nt	nt
SMILES	Bcl-xL primary	Mcl-1 Bim block	MCL1 BIM primary	Mcl1-Noxa inh	GLD-1 RNA inh	Mcl1 Bid PPI	BCLXL inh confirm	MCL1 BIM confirm	others
COc1cc(/C=C(\C#N)C(=O)NCC2CCCO2)c([N+](=O)[O-])cc1OC (stereo not given)	i	i	i	i	i	i	nt	nt
O=C1NCC(O)=C1C=Nc1ccccc1O	i	nt	i	i	i	i	nt	nt
NC(=O)/C(=C/c1ccco1)C(N)=S	86	nt	116	i	50	i	i	i	GLD-1 TGE cf=i
Cc1cccc(N=C2NC(=O)S/C2=C\c2ccco2)c1	35	i	42	i	i	i	i	i
O=C(O)C1Nc2c(Cl)cc(Cl)cc2C2C=CCC12 (stereo not given)	85	nt	105	nt	i	nt	52	91
CCOC(=O)c1c(C)oc2c1C(=O)c1ccccc1C2=O	i	i	i	i	i	i	nt	nt
O=C(Cn1cc(SCc2ccc(F)cc2)c2ccccc21)N1CCOCC1	i	i	i	i	i	i	nt	nt
CCOC(=O)c1nn(-c2ccc(C)cc2)c(=O)cc1OCC(=O)Nc1ccc(OC)cc1	i	nt	i	nt	i	nt	nt	nt
Cc1ccc(-c2nnc3ccc(SCC(=O)NCc4ccco4)nn23)cc1	i	i	i	i	i	i	nt	nt
N#Cc1nc(COc2ccc(Br)cc2)oc1N1CCN(Cc2ccccc2)CC1	nt	i	nt	i	nt	i	nt	nt
COc1cccc(C(=O)N2CCN(C(=O)c3cccc(F)c3)CC2)c1	76	i	85	i	53	i	i	i	GLD-1 TGE cf=i
O=C(/C=C/c1ccc([N+](=O)[O-])cc1)c1ccco1	i	nt	i	nt	i	nt	nt	nt
CCSC1=N/C(=C\c2ccc(-c3ccccc3[N+](=O)[O-])o2)C(=O)S1	74	i	90	i	48	i	120	141
COCCCNC(=O)c1c(N)n(/N=C/c2ccccn2)c2nc3ccccc3nc12	nt	i	nt	nt	nt	nt	nt	nt
COc1ccc(NC(=O)/C(C#N)=C/c2ccc[nH]2)c(OC)c1	i	nt	i	nt	i	nt	nt	nt
CC(=O)Oc1ccc2c(c1)O/C(=C\c1ccncc1)C2=O	125.9	nt	151.2	i	92.6	i	89.7	115.3
CCCCOc1ccc(C(=O)Nc2cccc(-n3cnnn3)c2)cc1OC	i	nt	i	nt	i	nt	nt	nt

Screening data as filed in PubChem BioAssay.
